Test results taken from PubChem BioAssay AID1159580 (chemical genetic matrix, 2015).
The whole screen tested about 5,500 compounds, of which about 2,000 (36%) were called active. Another 18% or so got no clear call; they are omitted. No stated cut-off is given here; in the data, active means normalized growth mostly below about 0.91 (no sharp cut-off); inconclusive means no clear call, values can overlap the other calls; inactive means mostly above about 0.92. The list shows a part of the results.

Experiment: chemical genetic growth profiling, strain panel (AID 1159580);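 further: tested at 20 µM; growth read once vehicle control cultures reached saturation at 30 °C; 1 = growth at the plate median or of vehicle wells; lower values mean less growth of the strain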
Details: growth OD

Measured: normalized growth

CC(=O)CC(c1ccccc1)c1c(O)c2ccccc2oc1=O (configuration not stated)
inactive: S. cerevisiae deletion strains, locus YJR075W, strain HOC1, hits give low values 0.981 | S. cerevisiae deletion strains, locus YKL009W, strain mrt4, hits give low values 1 | S. cerevisiae deletion strains, locus YKL068W, hits give low values 1 | S. cerevisiae deletion strains, locus YKL085W, strain MDH1 (second series), hits give low values 0.954 | S. cerevisiae deletion strains, locus YKL085W, strain MDH1, hits give low values 0.954 | S. cerevisiae deletion strains, locus YKL160W, strain elf1, hits give low values 1 | S. cerevisiae deletion strains, locus YKL190W, strain CNB1, hits give low values 1.01 | S. cerevisiae deletion strains, locus YKR001C, strain vps1, hits give low values 1.02 | S. cerevisiae deletion strains, locus YKR026C, strain gcn3, hits give low values 0.992 | S. cerevisiae deletion strains, locus YKR091W, strain srl3, hits give low values 0.995 | S. cerevisiae deletion strains, locus YLL001W, strain dnm1, hits give low values 0.993 | S. cerevisiae deletion strains, locus YLL026W, hits give low values 0.988 | S. cerevisiae deletion strains, locus YLL041C, strain sdh2, hits give low values 0.997 | S. cerevisiae deletion strains, locus YLR027C, strain aat2, hits give low values 1 | S. cerevisiae deletion strains, locus YLR039C, strain RIC1, hits give low values 0.986 | S. cerevisiae deletion strains, locus YLR058C, strain SHM2, hits give low values 1.01 | S. cerevisiae deletion strains, locus YLR102C, strain apc9, hits give low values 1.01 | S. cerevisiae deletion strains, locus YLR113W, strain HOG1, hits give low values 0.922 | S. cerevisiae deletion strains, locus YLR221C, strain rsa3, hits give low values 1.01 | S. cerevisiae deletion strains, locus YLR258W, strain gsy2, hits give low values 1 | S. cerevisiae deletion strains, locus YLR262C, strain YPT6 (second series), hits give low values 0.881 | S. cerevisiae deletion strains, locus YLR262C, strain YPT6, hits give low values 0.99 | S. cerevisiae deletion strains, locus YLR268W, strain sec22, hits give low values 1.03 | S. cerevisiae deletion strains, locus YLR320W, strain mms22, hits give low values 1.01 | S. cerevisiae deletion strains, locus YLR330W, strain CHS5, hits give low values 1 | S. cerevisiae deletion strains, locus YLR342W, strain FKS1 (second series), hits give low values 1.02 | S. cerevisiae deletion strains, locus YLR342W, strain FKS1, hits give low values 0.995 | S. cerevisiae deletion strains, locus YLR357W, strain rsc2, hits give low values 1.03 | S. cerevisiae deletion strains, locus YLR370C, strain arc18, hits give low values 0.993 | S. cerevisiae deletion strains, locus YLR371W, strain rom2, hits give low values 1.02 | S. cerevisiae deletion strains, locus YLR384C, strain iki3, hits give low values 0.986 | S. cerevisiae deletion strains, locus YLR418C, strain cdc73, hits give low values 1.06 | S. cerevisiae deletion strains, locus YML016C, strain PPZ1, hits give low values 1.01 | S. cerevisiae deletion strains, locus YML032C, strain rad52, hits give low values 1.03 | S. cerevisiae deletion strains, locus YML120C, strain ndi1, hits give low values 1 | S. cerevisiae deletion strains, locus YML124C, strain tub3, hits give low values 1.01 | S. cerevisiae deletion strains, locus YMR058W, strain fet3, hits give low values 1.01 | S. cerevisiae deletion strains, locus YMR078C, strain ctf18, hits give low values 1.02 | S. cerevisiae deletion strains, locus YMR125W, strain sto1, hits give low values 1.01 | S. cerevisiae deletion strains, locus YMR129W, hits give low values 1 | S. cerevisiae deletion strains, locus YMR205C, strain PFK2, hits give low values 1.01 | S. cerevisiae deletion strains, locus YMR223W, strain ubp8, hits give low values 1.01 | S. cerevisiae deletion strains, locus YMR231W, strain pep5, hits give low values 1 | S. cerevisiae deletion strains, locus YMR263W, strain SAP30, hits give low values 1.01 | S. cerevisiae deletion strains, locus YMR307W, strain GAS1, hits give low values 1.05 | S. cerevisiae deletion strains, locus YNL067W, strain RPL9B, hits give low values 1.01 | S. cerevisiae deletion strains, locus YNL071W, strain lat1, hits give low values 1 | S. cerevisiae deletion strains, locus YNL128W, strain TEP1, hits give low values 1.03 | S. cerevisiae deletion strains, locus YNL153C, strain GIM3, hits give low values 1 | S. cerevisiae deletion strains, locus YNL183C, strain NPR1, hits give low values 0.942 | S. cerevisiae deletion strains, locus YNL209W, strain ssb2, hits give low values 0.998 | S. cerevisiae deletion strains, locus YNL233W, strain BNI4, hits give low values 1.01 | S. cerevisiae deletion strains, locus YNL248C, strain rpa49, hits give low values 1.01 | S. cerevisiae deletion strains, locus YNL250W, strain rad50, hits give low values 1.05 | S. cerevisiae deletion strains, locus YNL271C, strain bni1, hits give low values 1.01 | S. cerevisiae deletion strains, locus YNL298W, strain CLA4, hits give low values 1.03 | S. cerevisiae deletion strains, locus YNL307C, strain MCK1, hits give low values 1.06 | S. cerevisiae deletion strains, locus YNL322C, strain KRE1 (second series), hits give low values 0.989 | S. cerevisiae deletion strains, locus YNL322C, strain KRE1, hits give low values 1.02 | S. cerevisiae deletion strains, locus YNR049C, strain mso1, hits give low values 0.995 | S. cerevisiae deletion strains, locus YNR052C, strain pop2, hits give low values 1.03 | S. cerevisiae deletion strains, locus YOL006C, strain TOP1, hits give low values 1 | S. cerevisiae deletion strains, locus YOL012C, strain htz1 1.19 | S. cerevisiae deletion strains, locus YOL147C, strain pex11, hits give low values 1.01 | S. cerevisiae deletion strains, locus YOR001W, strain rrp6, hits give low values 1.02 | S. cerevisiae deletion strains, locus YOR061W, strain CKA2, hits give low values 1.01 | S. cerevisiae deletion strains, locus YOR069W, strain VPS5, hits give low values 1 | S. cerevisiae deletion strains, locus YOR070C, strain gyp1, hits give low values 0.996 | S. cerevisiae deletion strains, locus YOR080W, strain dia2, hits give low values 1 | S. cerevisiae deletion strains, locus YOR083W, strain WHI5, hits give low values 1.01 | S. cerevisiae deletion strains, locus YOR106W, strain vam3, hits give low values 0.992 | S. cerevisiae deletion strains, locus YOR136W, strain idh2, hits give low values 1.03 | S. cerevisiae deletion strains, locus YOR144C, strain elg1, hits give low values 1.01 | S. cerevisiae deletion strains, locus YOR184W, strain ser1, hits give low values 1.04 | S. cerevisiae deletion strains, locus YOR231W, strain MKK1, hits give low values 0.983 | S. cerevisiae deletion strains, locus YOR265W, strain rbl2, hits give low values 0.984 | S. cerevisiae deletion strains, locus YOR270C, strain vph1, hits give low values 1.02 | S. cerevisiae deletion strains, locus YOR290C, strain snf2, hits give low values 1.01 | S. cerevisiae deletion strains, locus YOR316C, strain cot1, hits give low values 1.01 | S. cerevisiae deletion strains, locus YPL051W, strain arl3, hits give low values 0.994 | S. cerevisiae deletion strains, locus YPL055C, strain LGE1, hits give low values 1.05 | S. cerevisiae deletion strains, locus YPL078C, strain atp4, hits give low values 1.02 | S. cerevisiae deletion strains, locus YPL106C, strain sse1, hits give low values 1.02 | S. cerevisiae deletion strains, locus YPL240C, strain hsp82, hits give low values 1 | S. cerevisiae deletion strains, locus YPL241C, strain CIN2, hits give low values 1.01 | S. cerevisiae deletion strains, locus YPL256C, strain CLN2, hits give low values 0.955 | S. cerevisiae deletion strains, locus YPR119W, strain clb2, hits give low values 1.01 | S. cerevisiae deletion strains, locus YPR141C, strain kar3, hits give low values 1.01 | S. cerevisiae deletion strains, locus YPR163C, strain tif3, hits give low values 1.02 | S. cerevisiae deletion strains, locus YPR167C, strain met16, hits give low values 1.01 | S. cerevisiae deletion strains, strain wtn01, hits give low values 1 | S. cerevisiae strains, strain wild type, hits give low values 1.02
